CYP2C9 inh – blocks human cytochrome P450 2C9; P11712; CYP2C9 Supersomes, luciferin-H conversion, luminescence; inhibition, % at 5 µM; 96,000 tested, 20% active; AID 777;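 active = blocking of liver enzyme CYP2C9 beyond about 50% at 5 µM, limit read from the data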
Mac1 fbg inh – CD11b/CD18-fibrinogen binding inhibition; P05107+P11215; K562 CD11b/CD18 adhesion to fibrinogen, ATPlite luminescence; Mn2+ added to activate the integrin; inhibition, % at 10 µM; 93,000 tested, 0.54% active; AID 1497;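 active = primary inhibition of 50% or more at 10 µM, then 40% or more on retest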
Target sequence (P05107 whole entry, looked up, other chains not shown): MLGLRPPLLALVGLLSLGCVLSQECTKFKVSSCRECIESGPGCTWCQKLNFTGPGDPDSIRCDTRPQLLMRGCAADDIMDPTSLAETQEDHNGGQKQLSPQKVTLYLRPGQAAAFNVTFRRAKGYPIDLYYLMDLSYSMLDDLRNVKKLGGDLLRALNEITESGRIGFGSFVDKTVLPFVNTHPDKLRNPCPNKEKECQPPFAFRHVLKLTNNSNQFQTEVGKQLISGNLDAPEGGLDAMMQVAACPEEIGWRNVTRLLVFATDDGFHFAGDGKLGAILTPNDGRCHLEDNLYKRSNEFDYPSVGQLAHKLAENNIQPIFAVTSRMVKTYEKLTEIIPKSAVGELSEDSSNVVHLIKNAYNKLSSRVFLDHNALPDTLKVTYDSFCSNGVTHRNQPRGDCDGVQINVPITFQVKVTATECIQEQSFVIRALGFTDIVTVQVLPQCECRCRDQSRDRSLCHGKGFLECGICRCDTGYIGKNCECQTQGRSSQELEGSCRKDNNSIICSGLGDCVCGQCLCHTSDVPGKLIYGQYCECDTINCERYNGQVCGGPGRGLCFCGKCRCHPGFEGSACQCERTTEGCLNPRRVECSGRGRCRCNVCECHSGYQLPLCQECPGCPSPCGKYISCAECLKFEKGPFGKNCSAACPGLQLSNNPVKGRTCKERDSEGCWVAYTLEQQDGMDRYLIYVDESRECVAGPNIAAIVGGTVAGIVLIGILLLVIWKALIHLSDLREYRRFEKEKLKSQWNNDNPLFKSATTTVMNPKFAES
Mac1 fbg enh – CD11b/CD18-fibrinogen binding enhancement | P05107+P11215 | K562 CD11b/CD18 adhesion to fibrinogen, ATPlite luminescence | activation, % at 10 µM | 93,000 tested, 0.07% active;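 active = 10 µM primary screen giving 50% or more activity, confirmed by 40% or more on retest at that dose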
CYP2C19 inh – blocks human cytochrome P450 2C19; 96,000 tested, 21% active; P33261; CYP2C19 Supersomes, luciferin-H EGE luminescence, 30 min; inhibition, % at 5 µM; AID 778;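 active = CYP2C19 inhibition above a set limit at 5 µM in the primary screen, cut at about 50% in these data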;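 note: plate controls were negative control wells for no effect and 2.5 mM tranylcypromine positive control for full effect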
CYP2C19 activ – increases human CYP2C19 enzyme activity; P33261; recombinant CYP2C19, luciferin-H EGE luminescence; stronger effect = higher value; 0 = fully inhibited enzyme, 1 = untreated enzyme; activation factor at 5 µM; 96,000 tested, under 10 active; AID 1025;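 active = activation factor of at least 2 at 5 µM in the primary screen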;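 note: 0 = wells with 2.5 mM tranylcypromine and 1 = vehicle-only wells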
CYP2C9 activ – CYP2C9 (human) activation. P11712. recombinant CYP2C9, luciferin-H conversion, luminescence; stronger effect = higher value; factor 1 = untreated enzyme, 0 = blocked. activation factor at 5 µM. 96,000 tested, 1.4% active;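 active = activation factor of 2 or more for CYP2C9 at a 5 µM dose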;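 note: 0 = sulfaphenazole-blocked wells and 1 = vehicle-only wells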
* marks the source's active call; other numbers are inactive results; / = no result given. In the library only some 28% were active in any assay of this set; here they are far more common.

SMILES	CYP2C9 inh	Mac1 fbg inh	Mac1 fbg enh	CYP2C19 inh	CYP2C19 activ	CYP2C9 activ
N#Cc1nc(-c2ccco2)oc1NCc1ccc(F)cc1	81.6*	-13.9	1.6	31.4	0.7	0.2
COc1cccc(-c2ccc(C#N)c(OC(=O)c3ccc(Cl)cc3)n2)c1	27.3	16.4	-4.4	10.9	0.9	0.7
Cn1c(=O)c2c(nc(CN3CCN(c4ccccc4)CC3)n2Cc2c(F)cccc2Cl)n(C)c1=O	29.0	3.1	-0.2	27.3	0.7	0.7
Cc1cc(=O)n(C)c(=O)n1CC(=O)N1CCCCCC1	-8.5	/	/	-15.0	1.1	1.1
CCOC(=O)c1c(-c2ccc(C)o2)csc1NC(=O)CSc1ncn[nH]1	85.3*	10.2	-1.5	61.0*	0.4	0.1
O=C(CN1CCN(Cc2ccc(F)cc2Cl)C1=O)NCCc1ccccc1	57.7*	-0.8	-0.7	54.5*	0.5	0.4
CCOc1ccc(N(CC(=O)NCc2cccs2)S(=O)(=O)c2c(C)noc2C)cc1	68.7*	-7.1	-2.8	86.2*	0.1	0.3
COc1cccc(CNn2cnnc2)c1OCc1ccc(F)cc1	57.0*	-8.4	-4.6	86.4*	0.1	0.4
N#Cc1c(NC(=O)CCN2C(=O)c3ccccc3C2=O)oc(-c2ccccc2)c1-c1ccccc1	82.0*	-2.8	5.7	29.8	0.7	0.2
COc1cccc(CNC(=O)Cn2cc3c(n2)CCCC3)c1	-22.4	0.2	-4.5	70.1*	0.3	1.2
Clc1ccc2[nH]c3c(N4CCC5(CC4)OCCO5)ncnc3c2c1	72.9*	66.0	-7.9	75.9*	0.2	0.3
CCN(C(=O)c1cccnc1)c1ccccc1	5.1	-2.7	2.4	-6.7	1.1	0.9
O=S(=O)(Nc1nccs1)c1ccc(NS(=O)(=O)c2cccs2)cc1	89.6*	9.1	3.7	-11.0	1.1	0.1
CCN(CC)S(=O)(=O)c1cc(C(=O)O)c(Cl)cc1Cl	11.6	-6.0	0.6	3.9	1	0.9
Cn1c(SCC2CCCCC2)nnc1-c1ccncc1	87.2*	-3.6	0.5	99.8*	0	0.1
CC(C(=O)N1CCCc2ccccc21)N1CCN(S(=O)(=O)c2ccccc2F)CC1 (configuration not stated)	32.3	0.1	-1.5	46.5	0.5	0.7
Cc1nc(N)sc1-c1csc(NCc2ccccc2)n1	43.3	-20.9	-0.1	30.0	0.7	0.6
C[C@H](N)c1nnc(SCC(=O)N(C)C)o1	12.1	-18.3	6.7	4.2	1	0.9
O=S(=O)(N/N=C/c1c(F)cccc1Cl)c1ccccc1	20.7	/	/	66.0*	0.3	0.8
O=C1C2CCCN2C(c2ccc(Br)cc2)N1c1ccc(F)cc1 (configuration not stated)	20.7	1.5	-8.2	66.4*	0.3	0.8
CCSC1=NC2(CCCCC2)Nc2sc3c(c21)CCCC3	74.5*	-24.3	-2.8	62.7*	0.4	0.3
O=C(Nc1ccc(Cl)cc1)C1=Cc2ccccc2OC1	10.2	8.4	-1.6	29.2	0.7	0.9
Cc1cc(C)c(OCC(=O)Nc2cccc(NC(=O)c3ccco3)c2)c(Br)c1	74.5*	25.1	-4.6	95.9*	0	0.3
O=C1[C@H]2[C@@H](C(=O)N1c1cccc3ccccc13)C1(C(=O)c3ccccc3C1=O)N1CCC[C@@H]21	26.2	0.4	0.4	38.2	0.6	0.7
O=C(Nc1ccc(Cl)cc1)OCc1cncs1	88.9*	-6.3	-5.0	97.9*	0	0.1
COc1ccc(OC)c(C2=NOC(C(=O)NCCN3CCOCC3)C2)c1 (configuration not stated)	-49.3	-1.0	0.5	17.3	0.8	1.5
CC(C)(C)c1cn(-c2ccccc2)c(=S)[nH]1	9.0	-8.5	-1.8	44.6	0.6	0.9
Cc1ccc(S(=O)(=O)N/N=C/c2c(C)nn(-c3ccccc3)c2C)cc1	75.4*	-12.3	1.8	56.3*	0.4	0.2
CC(OC(=O)c1cccs1)C(=O)NCc1ccco1 (configuration not stated)	37.1	0.3	-1.9	85.8*	0.1	0.6

Bioassay records: PubChem BioAssay, Sanford-Burnham Center for Chemical Genomics
